Max response, negative = inhibition data for 85 molecules are collected here from PubChem BioAssay AID652054 (National Center for Advancing Translational Sciences (NCATS), 2013).

The structures appear in SMILES notation. “And” between values parts separate entries of the source, which are not always exact repeats. Identical values can stand only once. Out of some 360,000 compounds screened, about 9,100 (2.5%) were called active. About 4% were inconclusive and are not listed. Rule as the data show it: active = max response below about -50%; inconclusive = no clear call, values can overlap the other calls; inactive = above that. The entries come from a sample that favours actives as a whole.
% is scaled to controls: 0 for no effect and ±100 for the full control effect.

Chain of D(3) dopamine receptor (Homo sapiens) (P35462 whole entry, looked up): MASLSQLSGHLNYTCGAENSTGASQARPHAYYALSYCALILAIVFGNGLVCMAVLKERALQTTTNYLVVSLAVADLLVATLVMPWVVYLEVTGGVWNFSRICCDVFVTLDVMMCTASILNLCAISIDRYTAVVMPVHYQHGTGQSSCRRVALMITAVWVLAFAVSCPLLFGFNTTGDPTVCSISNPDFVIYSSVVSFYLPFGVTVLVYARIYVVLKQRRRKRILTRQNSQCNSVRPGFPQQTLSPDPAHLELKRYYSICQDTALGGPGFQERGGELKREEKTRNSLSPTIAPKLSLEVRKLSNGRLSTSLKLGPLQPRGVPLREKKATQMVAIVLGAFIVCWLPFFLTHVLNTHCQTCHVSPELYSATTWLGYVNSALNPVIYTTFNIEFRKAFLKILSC

The assay addresses D(3) dopamine receptor (Homo sapiens) (UniProt P35462). The experiment in a line: qHTS of D3 Dopamine Receptor Antagonist: qHTS. The following applies: D3R cells, DiscoveRx beta-arrestin luminescence, antagonist mode; active compounds read low. Put shortly:
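Cells expressing the human receptor were seeded at 1500 cells/well, incubated overnight at 37 degrees C in 5% CO2, then exposed to library compounds with dopamine controls for 90 minutes at 37 degrees C before luminescent detection.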
(In general: qHTS replaces the single test concentration by a dilution series.)
Consider `O=C(NCc1nnnn1-c1ccc(Cl)cc1)c1ccc([N+](=O)[O-])o1`, for which the max response, negative = inhibition is 10.2% (inactive).
With `CCCCc1ccc(S(=O)(=O)NC(=O)C2(C)CCN2C(=O)c2c(C)noc2C)cc1` (stereo not given) the figure was 0% (inactive).
`COc1ccc2[nH]c3c(c2c1)CCN1C(=O)C(CC(=O)NCCCN(C)C)C[C@H](C(=O)N2CCOCC2)[C@@]31CCC1CCCC1` (stereo not given in full): the max response, negative = inhibition was 37% (inactive).
The figure for `COc1ccc(/C=N/NC(=O)c2ccc3c(c2)OCCO3)c(OC)c1` is -64.3% (active); for `CCCNC(=O)c1cc(C2CCCN(C(=O)c3ccc4c(c3)CCO4)C2)on1` (stereo not given) it is 3.62% (inactive).
On to `COc1ccc2c(c1OC)C(=O)OC2Nc1nc(-c2ccccc2)cs1` (stereo not given), for which the max response, negative = inhibition was -73.2% (active).
The figure for `CN1CCN(CCNC(=O)Nc2ccc([N+](=O)[O-])cc2)CC1` is -6.94% (inactive).
With `COc1ccc(-c2cc3nc(NCCOc4ccccc4)ccn3n2)cc1` the figure was 35.5% (inactive); with `CCCC(=O)N1CCC1(C)C(=O)NCc1ccc(C(C)C)cc1` (stereo not given), -6.82% (inactive); with `COc1ccc(C[C@H]2CN3C(=NC[C@H]3C)N2CCNC(=O)CCC2CCCCC2)cc1`, -71.7% (active).
For the molecule `Cc1cc(=O)oc2cc(NC(=O)C(C)Oc3ccccc3)ccc12` (stereo not given), the max response, negative = inhibition was 18.8% (inactive).
The figure for `CCOC(=O)[C@]12CCC=C1N(Cc1ccco1)C(=O)[C@H](CC(=O)N1CCSCC1)C2` is 2.85% (inactive); for `CC1(C)CN(CCc2ccccc2)C(=O)[C@H]1CC(=O)Nc1ccc(Br)cc1` it is -16% (inactive).
With `C#CCNC(=O)C[C@@H]1C[C@@]2(C(=O)OCC)CCCC=C2N(Cc2ccco2)C1=O` the figure was 5.5% (inactive); with `CSCCC(C(=O)NC(C)(C)C)n1c(-c2ccccc2)nc2ccccc21` (stereo not given), -15.5% (inactive).
The figure for `COC(=O)[C@H]1[C@H]2C[C@H]3c4[nH]c5ccccc5c4CCN3C[C@@H]2CC[C@@H]1O` is -113% (active) and -60.5% (active); for `Cc1ccc(N(C(=O)c2ccc(S(=O)(=O)N(C)C)cc2)C2C=CS(=O)(=O)C2)cc1` (stereo not given) it is -16.5% (inactive); for `COc1ccc(NC(=O)CCCC2CCCCC2)c(OC)c1` it is 11.6% (inactive).
With `CC1(C)OC(=O)C2=C(C[C@@H](C3CC3)O[C@H]2CCc2cccc(Cl)c2)O1`, the max response, negative = inhibition was 12.7% (inactive).
Consider `COc1ccc(C2C(C#N)=C(N)Oc3n[nH]c(C)c32)cc1CN1CCN(c2ccc(F)cc2)CC1` (stereo not given), for which the max response, negative = inhibition was -95% (active).
With `Cc1ccc2nc(-c3ccco3)c(Cc3cccc(Cl)c3)n2c1` the figure was -5.94% (inactive).
With `COC(=O)[C@]12CCCCC=C1N(Cc1ccc3c(c1)OCO3)C(=O)[C@H](CC(=O)NCc1cccs1)C2` the figure was 3.72% (inactive); with `Cc1ccc(S(=O)(=O)N2C[C@H]3n4c(=O)ccc(=O)n4C[C@H](OC(=O)NC4CCCC4)[C@@]3(O)C2)cc1`, 10.7% (inactive); with `CC1CCN(c2ccc([N+](=O)[O-])cc2C(N)=O)CC1`, 10.9% (inactive).
`O=C(Nc1ccc(OCCO)cc1)c1csc([C@H]2C[C@H](O)[C@@H](CO)O2)n1`: the max response, negative = inhibition was -7.51% (inactive).
The figure for `Cc1ccccc1N1CCN(S(=O)(=O)c2ccc3ccccc3c2)CC1` is -28.5% (inactive).
With `Cc1[nH]c2ccc(C(=O)N3CCN(C)CC3)cc2c1C` the figure was -72.7% (active).
The figure for `CCn1c(COc2ccc(OC)cc2)nnc1SCC(=O)Nc1cc(OC)ccc1OC` is 5.77% (inactive); for `O=C(c1ccco1)N1CCN(Cc2cccc(C(F)(F)F)c2)CC1` it is 19.4% (inactive).
Regarding `Cc1sc2ccccc2c1CNC[C@H]1O[C@@H](n2ccc(=O)[nH]c2=O)[C@H](O)[C@@H]1O`, the max response, negative = inhibition is 23.7% (inactive).
`CC1=NN(c2ccc(Cl)c(C(=O)O)c2)C(=O)/C1=C/c1ccc(-c2ccccc2[N+](=O)[O-])o1`: the max response, negative = inhibition is 8.21% (inactive).
The figure for `NC(c1csc(NC(=O)Nc2cccc(C(F)(F)F)c2)n1)C1CCCCC1` (stereo not given) is 13.3% (inactive).
With `COCCNc1nc(N)c([N+](=O)[O-])c(N2CCCCCC2)n1` the figure was 16.7% (inactive); with `CC1CN(CCOc2ccccc2[N+](=O)[O-])CC(C)O1` (stereo not given), -93.5% (active).
With `COc1ccc(-c2cc(NC=O)c3ncc(-c4ccccc4)n3c2)cc1OC` the figure was -15.4% (inactive); with `COc1cccc(NC(=O)N(C)C[C@@H]2Oc3ncc(Br)cc3C(=O)N([C@@H](C)CO)C[C@H]2C)c1`, -24.9% (inactive).
For `COC(=O)[C@@]1(Sc2ccc(C)cc2)CC(=O)N(c2cccc(SC)c2)[C@@H]1c1ccccc1`, the max response, negative = inhibition was 3.45% (inactive).
The figure for `O=C(CN1CCCCC1)Nc1ccccc1C(=O)NC1CC1` is 18.3% (inactive); for `COc1ccccc1CNc1nc(Nc2ccccc2Cl)c2sccc2n1` it is 51.2% (inactive).
With `CC(C)C[C@@H](COCc1ccc(Cl)cc1)N1CCN(C(=O)c2ccc(Cl)cc2Cl)CCC1=O` the figure was 11.5% (inactive); with `Cc1cc(=O)[nH]c(SCC(N)=O)c1C#N`, -50.3% (active); with `Cc1cc(Cl)ccc1C(=O)C1CCCN(C(=O)c2ccc3c(c2)OCO3)C1` (stereo not given), -7.01% (inactive).
The figure for `COC(=O)c1cc(OC)ccc1-c1ccc(OC)cc1` is -8.91% (inactive); for `CCOC(=O)[C@]12CCCC=C1N(CCC1=CCCCC1)C(=O)[C@H](CC(=O)NCCCOC)C2` it is 7.2% (inactive); for `CC(C)Oc1cc(F)ccc1-c1cc(C(=O)Nc2ccc(F)cc2)[nH]n1` it is -13.9% (inactive).
For the molecule `CCOC1=C2CN(S(=O)(=O)c3ccc(C)cc3)[C@H](c3cccs3)C[C@H]2[C@H]2C(=O)N(c3ccccc3)C(=O)[C@H]2C1`, the max response, negative = inhibition is -26.5% (inactive).
With `COc1cc(C(=O)NC2CCN(Cc3ccccc3)CC2)cc(Cl)c1OC(C)C` the figure was -71.6% (active).
With `CCOC(=O)[C@]12CCC=C1N(Cc1ccccc1)C(=O)[C@H](CC(=O)N1CCCC1)C2` the figure was -17.7% (inactive).
With `COCOCCn1cc(CN2CCS(=O)(=O)N(Cc3ccc(-c4ccc(OC)cc4)cc3)C(CC(C)C)C2=O)nn1` (stereo not given) the figure was 10.8% (inactive); with `COc1ccc(N2CCN(Cc3nnc(-c4ccccc4)o3)CC2)cc1`, 11.3% (inactive).
Consider `CCC(C(=O)Nc1ccc2c(c1)OCCO2)c1ccccc1` (stereo not given), for which the max response, negative = inhibition was -13.2% (inactive).
The figure for `COc1ccc(CN2C(=O)C(CC(=O)NC3CCCCC3)CC(C(=O)N3CCOCC3)=C2C)cc1` (stereo not given) is -7.02% (inactive); for `CCCCn1nnnc1C(c1ccccc1)N1CCN(c2ccccc2OC)CC1` (stereo not given) it is -12.3% (inactive).
With `CCOC(=O)c1cc(NC(=O)c2cccnc2)ccn1`, the max response, negative = inhibition was -0.585% (inactive).
The figure for `O=C(Nc1ccc2c(c1)OCCO2)C(C1CC1)N1CCC(Cc2ccccc2)CC1` (stereo not given) is -73.1% (active).
With `O=C(NCc1ccc(F)cc1)c1cc(C2CCCCN2C(=O)c2cccs2)on1` (stereo not given) the figure was 12.8% (inactive).
The figure for `CC(C)(C)N1C(=O)[C@H]2[C@@H](c3ccc(Br)cc3)N3C(=O)N(c4cccc(Cl)c4)C(=O)[C@@]3(C)[C@H]2C1=O` is -1.37% (inactive); for `Cn1c(CNC(=O)c2ccco2)nnc1SCC(=O)N1CCN(c2ccccc2)CC1` it is 9.96% (inactive).
On to `CCN(CC)CCNC(=O)c1ccc(NC(=O)c2cc(-c3ccncc3)nc3ccccc23)cc1`, for which the max response, negative = inhibition is -11% (inactive).
With `CC1(C)Cc2ccccc2-c2nc(CN3CCOCC3)[nH]c(=O)c21` the figure was 8.19% (inactive).
With `CN(C)CCNc1ccc(-c2n[nH]c(=O)c3ccccc23)cc1[N+](=O)[O-]` the figure was -21.7% (inactive); with `Cc1cc(NC(=O)CCN2CCN(Cc3ccccc3)CC2)ccc1Br`, -20.3% (inactive); with `CC1(C(=O)Nc2cccnc2)Cc2c(-c3ccccc3)ccnc2O1` (stereo not given), 25.1% (inactive).
The figure for `O=C(NCCCN1CCCCCC1)C1CC(=O)N(C2CCCC2)C1` (stereo not given) is 10.5% (inactive); for `O=C(c1cc2ccccc2o1)N1CCN(Cc2ccccc2)CC1` it is -77.4% (active).
Turning to `CC1(C(=O)O)CCN1C(=O)/C=C/c1ccccc1` (stereo not given), the max response, negative = inhibition was 0% (inactive).
With `COc1ccc(CCNC(=O)CN(c2ccccc2)S(=O)(=O)c2ccccc2)cc1` the figure was -3.43% (inactive); with `N#Cc1ccc(C(=O)Nc2nc(-c3cccs3)c(C(=O)C(F)(F)F)s2)cc1`, -58.8% (active); with `CN(CC(=O)NC(=O)Nc1ccccc1F)Cc1ccccc1`, -19.2% (inactive).
For the molecule `Cc1ccc(-c2c(N)nc3ncccn23)cc1`, the max response, negative = inhibition was 1.01% (inactive).
As for `CCc1ccc(NC(=O)CN2CCC(C(=O)c3ccc(OC)cc3)CC2)cc1`, the max response, negative = inhibition was -50.9% (active).
The figure for `COc1ccc(CN2CN(C(C)C)CSC2=S)cc1` is -12.9% (inactive).
With `COc1cc(OC)c(C(=O)NCc2ccc3c(c2)OCO3)cc1OC` the figure was -7.32% (inactive); with `O=C(Nc1cccc(Cl)c1)c1cc([N+](=O)[O-])ccc1N1CCN(CCO)CC1`, -13.4% (inactive); with `O=C1CCN(CCc2ccccc2)CCN1CCOc1ccccc1`, -8.76% (inactive).
With `N#CCCN(C(=S)Nc1ccc(Cl)c(Cl)c1)C1CCCCC1` the figure was 2.54% (inactive).
As for `CC1CCCN(CC(O)COCc2ccccc2)C1` (stereo not given), the max response, negative = inhibition is -0.0789% (inactive).
With `N#CC1=C(N)C(C#N)(C#N)[C@H](c2ccsc2)[C@H]2COCC=C12` the figure was -56% (active); with `COc1ccc(C(=O)O)cc1S(=O)(=O)NC1CCN(Cc2ccccc2)CC1`, 8.04% (inactive).
The figure for `COc1ccc(OC)c(C(=O)c2ccc(C(=O)N3CCN(Cc4csc(C)n4)CC3)cc2)c1` is -18% (inactive); for `CCOC(=O)N1CCN(C(c2ccnc3ccccc23)c2nnnn2-c2c(C)cccc2C)CC1` (stereo not given) it is -7.2% (inactive).
The figure for `CCOC(=O)C(C)n1cnc2c(nnn2-c2cccc(OC)c2)c1=O` (stereo not given) is -57.8% (active).
Consider `CCN(CC)CCN(C(=O)c1cc(Cl)sc1Cl)c1nc2cc3c(cc2s1)OCO3`, for which the max response, negative = inhibition is -11.6% (inactive).
With `COC(=O)c1cccc(NC(=O)CN2CCC(NC(=O)c3cc(OC)c(OC)c(OC)c3)CC2)c1` the figure was 24% (inactive).
With `O=C(NCCc1ccccc1)/C(=C\c1ccc([N+](=O)[O-])cc1)NC(=O)c1ccccc1` the figure was 9% (inactive).
